# Results: PubChem BioAssay (Tox21)
# Where “and” joins values, the source holds several entries; their conditions need not be identical. Identical values can stand only once. Records with an inconclusive call do not appear. Entries that show only a call come without a potency. Some compounds were tested as several samples or in several runs, with calls that do not always agree. Calls of active or inactive are those of the source. Unless noted, calls follow the shape of the dose curve; as a rule, active = well fitted curve in the direction sought with a large enough effect in the repeat runs; inconclusive = weak or mixed curves; inactive = no such curve, though single readings can be large; an effect the other way counts as inactive or inconclusive.
# What was measured:
# [1] = qHTS assay to identify small molecule antagonists of the estrogen receptor alpha (ER-alpha) signaling pathway using the BG1 cell line in the presence of 0.1 nM 17-beta-estradiol - cell viability counter screen (AID 1259241); also: nearly all actives have a fitted effect of over 40% in size; also: potency is read from the fitted curve at half-maximal effect
# Procedure, shortened: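 Estradiol-stimulated (0.1 nM) VM7Luc4E2 cells exposed to compounds 22 hr; viability measured by fluorescence of cleaved CellTiter-Fluor substrate after 30 min.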
# [2] = qHTS assay to identify small molecule antagonists of the androgen receptor (AR) signaling pathway using the MDA cell line in the presence of 0.5 nM R1881 - cell viability counter screen (AID 1259242); also: nearly all actives have a fitted effect of over 45% in size; also: potency is read from the fitted curve at half-maximal effect
# Procedure, shortened: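 Counter screen for cytotoxicity run in the same wells as the AR antagonist reporter screen: MDA-kb2 cells were treated 16 hr with test compounds and 0.5 nM R1881, then live-cell protease activity was measured by fluorescence.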
# [3] = molecular target: Androgen receptor (Homo sapiens) (UniProt P10275); assay: qHTS assay to identify small molecule antagonists of the androgen receptor (AR) signaling pathway using the MDA cell line in the presence of 0.5 nM R1881 (AID 1259243); also: nearly all actives have a fitted effect of over 50% in size; also: potency is read from the fitted curve at half-maximal effect
# Procedure, shortened: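 Luciferase luminescence is the read-out: compounds are tested for suppressing 0.5 nM R1881-driven MMTV reporter activity in MDA-kb2 cells after 16 hr at 37C.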
# [4] = molecular target: Estrogen receptor (Homo sapiens) (UniProt P03372); assay: qHTS assay to identify small molecule antagonists of the estrogen receptor alpha (ER-alpha) signaling pathway using the BG1 cell line in the presence of 0.1 nM 17-beta-estradiol (AID 1259244); also: nearly all actives have a fitted effect of over 50% in size
# Procedure, shortened: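 Cells: VM7Luc4E2, endogenous ER-alpha, 4x ERE-luc stable. Pre-culture 5 d, phenol red-free, charcoal-stripped FBS. Plated 24 h, compound + E2 0.1 nM final, 22 h 37C/5% CO2. Readout ONE-Glo luminescence.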
# [5] = qHTS assay to identify small molecule HDAC inhibitors (AID 1259364); also: nearly all actives have a fitted effect of over 45% in size; also: potency is read from the fitted curve at half-maximal effect
# Procedure, shortened: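 Luminescence from a cell-permeant luminogenic class I/II HDAC substrate reports endogenous deacetylase activity in intact HCT-116 cells treated with compounds for 2 h.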
# [6] = qHTS assay to identify small molecule HDAC inhibitors - cell viability counter screen (AID 1259365); also: series mostly up to about 92 µM; nearly all actives have a fitted effect of over 50% in size
# Procedure, shortened: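 After overnight seeding at 1,500 cells per well, wild-type HCT-116 cultures took up compounds in DMSO for 2hr at 37 C. Viable cell content came from luminescence with CellTiter-Glo.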
# [7] = qHTS assay to identify small molecule agonists of the sonic hedgehog signaling (Shh) pathway - cell viability counter screen (AID 1259366); also: nearly all actives have a fitted effect of over 50% in size
# Procedure, shortened: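 Same-well cytotoxicity read. Gli1-Luc reporter 3T3 cells; compounds 24hr, 37C/5% CO2; CellTiter-Fluor fluorescence.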
# [8] = qHTS assay to identify small molecule antagonists of the sonic hedgehog signaling (Shh) pathway - cell viability counter screen (AID 1259367); also: nearly all actives have a fitted effect of over 55% in size; also: potency is read from the fitted curve at half-maximal effect
# Procedure, shortened: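 After a 4 hr settling period, 3T3 Gli1-Luc cells were treated with DMSO-dissolved chemicals and conditioned medium, kept 24 hr at 37C in 5% CO2, and assayed for viability by CellTiter-Fluor fluorescence following 1 hr reagent incubation.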
# [9] = qHTS assay to identify small molecule agonists of the sonic hedgehog signaling (Shh) pathway (AID 1259368; calls by dose curve;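 also: NIH/3T3-derived 3T3Gli1-Luc cells carrying a stable Gli1-driven firefly luciferase reporter; series mostly up to about 92 µM; nearly all actives have a fitted effect of over 15% in size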)
# Procedure, shortened: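 3T3Gli1-Luc (NIH/3T3 clone, stable Gli1-Luc); 4 hr pre-incubation, then cpd in DMSO 24 hr, 37 C/5% CO2; luciferase reagent 30 min RT; luminescence.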
# [10] = qHTS assay to identify small molecule antagonists of the sonic hedgehog signaling (Shh) pathway (AID 1259369; calls by dose curve; also: nearly all actives have a fitted effect of over 45% in size; also: potency is read from the fitted curve at half-maximal effect)
# Procedure, shortened: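 3T3Gli1-Luc, conditioned-medium-stimulated, 24hr cpd, 37C/5% CO2; Gli1-driven firefly Luc luminescence after 30min RT with luciferase reagent. Cells plated 4hr before cpd.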
# [11] = qHTS assay to identify small molecule agonists of the androgen receptor (AR) signaling pathway in the presence of an antagonist - cell viability counter screen (AID 1259379); also: nearly all actives have a fitted effect of over 25% in size; also: potency is read from the fitted curve at half-maximal effect
# Procedure, shortened: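 Cells: MDA-kb2 (MMTV-luc, AR and GR elements), 3,000/well, 5 hr settle. Added: nilutamide 3.0uM final, then compounds (15 conc.). Incubation: 16 hr, 37C, no CO2. Read-out: CellTiter-Fluor, 1 hr, fluorescence.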
# [12] = qHTS assay to identify small molecule agonists of the estrogen receptor beta (ER-beta) signaling pathway - cell viability counter screen (AID 1259380); also: nearly all actives have a fitted effect of over 30% in size; also: potency is read from the fitted curve at half-maximal effect
# Procedure, shortened: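 HEK293T ER-beta-UAS-bla; 2% CS-FBS; 6 hr pre-plate, 16 hr cpd at 37C/5% CO2; LiveBLAzer read first, then CellTiter-Glo 30 min RT, luminescence.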
# [13] = molecular target: Androgen receptor (Homo sapiens) (UniProt P10275); assay: qHTS assay to identify small molecule agonists of the androgen receptor (AR) signaling pathway in the presence of an antagonist (AID 1259381; calls by dose curve; also: nearly all actives have a fitted effect of over 15% in size; also: potency is read from the fitted curve at half-maximal effect)
# Procedure, shortened: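 MDA-kb2 cells, 3,000/well, rested 5hr at 37C/0% CO2 → nilutamide 3.0uM final or buffer → compounds, 15 conc. → 16hr at 37C → ONE-Glo, 30min RT → luminescence.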
# [14] = qHTS assay to identify small molecule antagonists of the estrogen receptor beta (ER-beta) signaling pathway - cell viability counter screen (AID 1259382); also: nearly all actives have a fitted effect of over 55% in size; also: potency is read from the fitted curve at half-maximal effect
# Procedure, shortened: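 Cells: ER-beta-UAS-bla HEK293T, 2,000/well, 2% CS-FBS, 6 hr settle. Cpd + E2 (1nM final), 16 hr, 37C/5% CO2. Bla FRET substrate 2 hr RT, then CellTiter-Glo 30 min RT, luminescence.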
# [15] = molecular target: Estrogen receptor (Homo sapiens) (UniProt P03372); assay: qHTS assay to identify small molecule agonists of the estrogen receptor alpha (ER-alpha) signaling pathway in the presence of an antagonist (AID 1259383; calls by dose curve; also: top concentration of the series differs between compounds; nearly all actives have a fitted effect of over 15% in size)
# Procedure, shortened: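 VM7Luc4E2, endog. ER-alpha + 4×ERE-luc; charcoal-stripped FBS, phenol red-free, 5 d; 24hr plating; +10.0nM ICI-182,780 (final); cpds 15 conc, 22hr, 37C/5% CO2; ONE-Glo luminescence.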
# [16] = qHTS assay to identify small molecule agonists or antagonists of the thyroid stimulating hormone receptor (TSHR) signaling pathway - wild type cell line counter screen (AID 1259384; calls by dose curve)
# Procedure, shortened: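 Wild-type HEK293 cells were plated 18 h at 37 C/5% CO2, pin-dosed with compound plus Ro20-1724 medium, held 30 min at room temperature, then given cAMP-d2 and anti-cAMP-cryptate; fluorescence was read after 1 h. Fifteen concentrations, triplicate.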
# [17] = molecular target: Thyrotropin receptor (Homo sapiens) (UniProt P16473); assay: qHTS assay to identify small molecule antagonists of the thyroid stimulating hormone receptor (TSHR) signaling pathway (AID 1259385; calls by dose curve; also: nearly all actives have a fitted effect of over 20% in size; also: potency is read from the fitted curve at half-maximal effect)
# Procedure, shortened: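 TSHR-HEK293 cells were plated and held 18 h at 37C/5% CO2, then given compound plus Ro20-1724 and stimulated with TSH at 1.5 ng/mL final. After 30 min at room temperature, cAMP was detected with cAMP-d2/anti-cAMP-cryptate (1 h) by fluorescence.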
# [18] = qHTS assay to identify small molecule phospholipidosis (PLD) inducers (AID 1259344; active = well fitted curve in the direction sought with a large enough effect; an effect the other way counts as inactive or inconclusive)
# Procedure, shortened: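 HepG2 cells grown on collagen I take up LipidTOX Red while exposed to compound for 24 h; after fixation they are imaged at 20x and pit metrics are extracted.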
# [19] = molecular target: Estrogen receptor beta (Homo sapiens) (UniProt Q92731); assay: qHTS assay to identify small molecule agonists of the estrogen receptor beta (ER-beta) signaling pathway (AID 1259377; active = well fitted activation curve with a large enough effect in the signal ratio in the repeat runs, not every such curve was filed as active; the % refers to the signal ratio)
# Procedure, shortened: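 Read-out: beta-lactamase FRET fluorescence. Cell line: ER-beta-UAS-bla HEK293T in 2% charcoal-stripped FBS. Exposure: 16 hr at 37C. Substrate step: 2 h at room temperature.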
# [20] = molecular target: Estrogen receptor beta (Homo sapiens) (UniProt Q92731); assay: qHTS assay to identify small molecule antagonists of the estrogen receptor beta (ER-beta) signaling pathway (AID 1259378; active = well fitted inhibition curve with a large enough effect in the signal ratio in the repeat runs, not every such curve was filed as active; the % refers to the signal ratio; also: potency is read from the fitted curve at half-maximal effect)
# Procedure, shortened: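 ER-beta-UAS-bla HEK293T (GripTite) cells in 2% charcoal-stripped FBS medium were preincubated 6 hr at 37C, dosed with compound, then stimulated with 1 nM E2 (final) for 16 hr; beta-lactamase reporter read by B/G FRET fluorescence after 2 hr substrate loading.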
# Estrogen receptor (Homo sapiens), sequence (P03372 whole entry, looked up): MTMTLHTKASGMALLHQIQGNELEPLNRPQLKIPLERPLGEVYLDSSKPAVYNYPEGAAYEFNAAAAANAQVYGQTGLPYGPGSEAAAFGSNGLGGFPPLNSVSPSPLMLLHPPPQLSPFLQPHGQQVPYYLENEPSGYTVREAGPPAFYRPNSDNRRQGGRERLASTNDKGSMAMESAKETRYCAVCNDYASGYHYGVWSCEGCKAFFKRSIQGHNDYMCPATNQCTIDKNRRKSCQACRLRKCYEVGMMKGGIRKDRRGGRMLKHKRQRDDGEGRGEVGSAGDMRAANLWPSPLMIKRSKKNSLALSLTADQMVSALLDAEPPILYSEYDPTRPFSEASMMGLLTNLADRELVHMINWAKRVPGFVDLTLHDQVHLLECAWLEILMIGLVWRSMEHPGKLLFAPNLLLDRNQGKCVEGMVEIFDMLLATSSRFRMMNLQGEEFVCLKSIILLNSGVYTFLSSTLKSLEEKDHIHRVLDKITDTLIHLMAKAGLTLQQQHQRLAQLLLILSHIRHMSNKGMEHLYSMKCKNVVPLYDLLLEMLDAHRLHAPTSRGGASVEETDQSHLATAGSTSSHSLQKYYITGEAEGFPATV
# Estrogen receptor beta (Homo sapiens), sequence (Q92731 whole entry, looked up): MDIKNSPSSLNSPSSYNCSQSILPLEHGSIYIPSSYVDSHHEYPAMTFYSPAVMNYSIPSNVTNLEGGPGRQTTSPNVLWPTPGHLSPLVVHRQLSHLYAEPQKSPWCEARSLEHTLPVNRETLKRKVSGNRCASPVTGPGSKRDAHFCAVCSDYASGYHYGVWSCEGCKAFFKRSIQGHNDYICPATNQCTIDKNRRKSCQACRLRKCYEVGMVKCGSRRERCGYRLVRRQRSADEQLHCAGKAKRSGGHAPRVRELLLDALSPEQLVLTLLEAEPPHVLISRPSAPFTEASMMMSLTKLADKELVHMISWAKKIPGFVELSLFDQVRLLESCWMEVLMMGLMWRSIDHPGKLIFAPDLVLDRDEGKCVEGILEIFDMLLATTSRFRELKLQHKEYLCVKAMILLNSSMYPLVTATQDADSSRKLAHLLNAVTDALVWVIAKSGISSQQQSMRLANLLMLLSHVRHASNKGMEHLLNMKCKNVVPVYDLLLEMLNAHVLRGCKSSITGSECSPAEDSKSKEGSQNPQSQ
# Androgen receptor (Homo sapiens), sequence (P10275 whole entry, looked up): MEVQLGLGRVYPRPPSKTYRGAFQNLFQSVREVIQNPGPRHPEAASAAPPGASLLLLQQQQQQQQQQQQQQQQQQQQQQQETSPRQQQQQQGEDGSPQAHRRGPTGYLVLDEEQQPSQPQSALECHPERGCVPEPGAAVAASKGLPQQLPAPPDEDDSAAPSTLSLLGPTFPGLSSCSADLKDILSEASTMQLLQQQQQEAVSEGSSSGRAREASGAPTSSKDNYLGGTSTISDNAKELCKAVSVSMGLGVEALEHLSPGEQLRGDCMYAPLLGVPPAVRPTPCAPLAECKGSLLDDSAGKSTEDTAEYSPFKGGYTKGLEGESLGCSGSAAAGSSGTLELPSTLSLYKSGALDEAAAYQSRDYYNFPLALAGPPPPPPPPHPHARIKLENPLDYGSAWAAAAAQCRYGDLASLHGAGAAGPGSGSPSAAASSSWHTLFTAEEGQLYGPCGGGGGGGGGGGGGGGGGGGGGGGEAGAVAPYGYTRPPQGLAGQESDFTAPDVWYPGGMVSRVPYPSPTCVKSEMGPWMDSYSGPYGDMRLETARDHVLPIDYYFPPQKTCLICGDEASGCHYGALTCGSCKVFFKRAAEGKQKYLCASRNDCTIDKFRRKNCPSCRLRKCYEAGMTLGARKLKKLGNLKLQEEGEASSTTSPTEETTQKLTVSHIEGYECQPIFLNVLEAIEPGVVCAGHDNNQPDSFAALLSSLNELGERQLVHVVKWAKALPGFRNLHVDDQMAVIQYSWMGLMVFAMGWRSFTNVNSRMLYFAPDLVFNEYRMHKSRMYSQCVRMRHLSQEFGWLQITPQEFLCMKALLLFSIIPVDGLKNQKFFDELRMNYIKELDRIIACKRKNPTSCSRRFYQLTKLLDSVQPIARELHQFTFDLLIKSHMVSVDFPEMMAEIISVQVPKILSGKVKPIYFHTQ
# Thyrotropin receptor (Homo sapiens), sequence (P16473 whole entry, looked up): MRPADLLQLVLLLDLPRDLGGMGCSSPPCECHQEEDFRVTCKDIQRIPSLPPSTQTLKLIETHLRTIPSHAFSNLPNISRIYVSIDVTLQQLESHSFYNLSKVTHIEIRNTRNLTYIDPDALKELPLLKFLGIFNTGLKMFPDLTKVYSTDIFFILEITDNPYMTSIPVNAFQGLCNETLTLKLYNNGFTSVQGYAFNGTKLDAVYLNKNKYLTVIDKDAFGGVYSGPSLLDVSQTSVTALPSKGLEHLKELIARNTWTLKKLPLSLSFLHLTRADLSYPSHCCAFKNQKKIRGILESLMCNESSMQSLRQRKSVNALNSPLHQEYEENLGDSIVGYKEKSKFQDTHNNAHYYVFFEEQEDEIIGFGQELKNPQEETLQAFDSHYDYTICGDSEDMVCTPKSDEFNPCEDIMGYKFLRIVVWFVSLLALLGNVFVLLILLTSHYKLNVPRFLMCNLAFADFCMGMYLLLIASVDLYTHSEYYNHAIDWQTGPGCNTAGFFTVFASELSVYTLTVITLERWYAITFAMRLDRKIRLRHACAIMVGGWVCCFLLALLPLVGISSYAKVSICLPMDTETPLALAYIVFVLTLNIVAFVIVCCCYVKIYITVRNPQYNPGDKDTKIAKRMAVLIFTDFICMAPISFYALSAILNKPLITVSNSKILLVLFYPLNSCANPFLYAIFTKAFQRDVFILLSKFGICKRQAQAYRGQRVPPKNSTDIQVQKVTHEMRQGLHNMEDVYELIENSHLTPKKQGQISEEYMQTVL
Compound,Potency [1],Potency [2],Potency [3],Potency [4],Potency [5],Potency [6],Potency [7],Potency [8],Potency [9],Potency [10],Potency [11],Potency [12],Potency [13],Potency [14],Potency [15],outcome [16],Potency [17],outcome [18],Potency [19],Potency [20]
CCOP(=S)(S)OCC,inactive,inactive,inactive,inactive,inactive,inactive,inactive,inactive,inactive,inactive,inactive,inactive,inactive,inactive,inactive,inactive,inactive,,,
C[CH2][Hg][S]c1ccccc1C(=O)O,21.7 µM (active) and 5.96 µM (active),17.2 µM (active) and 11.9 µM (active),7.7 µM (active) and 7.5 µM (active),,19.3 µM (active) and 23.7 µM (active),inactive,,1.93 µM (active) and 5.96 µM (active),inactive,,10.9 µM (active) and 13.3 µM (active),2.17 µM (active) and 5.31 µM (active),inactive,2.43 µM (active) and 5.31 µM (active),,,13.7 µM (active) and 29.8 µM (active),inactive,inactive,3.35 µM (active)
CC(Cc1ccccc1)NCc1ccccc1Cl (stereo unspecified),inactive,inactive,,inactive,inactive,inactive,inactive,inactive,inactive,,inactive,inactive,,inactive,inactive,,inactive,inactive,,
O=[N+]([O-])O[C@H]1CO[C@H]2[C@@H]1OC[C@H]2O[N+](=O)[O-],inactive,inactive,,inactive,inactive,inactive,inactive,inactive,inactive,inactive,inactive,,,inactive,inactive,inactive,inactive,inactive,inactive,inactive
O=C(O)CCCOc1ccc(Cl)cc1Cl,inactive,inactive,inactive,,inactive,inactive,inactive,inactive,inactive,inactive and 44 µM (active),inactive,inactive,inactive and 55.4 µM (active),inactive,,inactive,,inactive,,inactive
O=C(Cl)OCCOCCOC(=O)Cl,inactive,inactive,inactive,inactive,inactive,inactive,,inactive,inactive,inactive,inactive,inactive,inactive,inactive,inactive,inactive,inactive,,,
O=P(OCC(Br)CBr)(OCC(Br)CBr)OCC(Br)CBr (stereo unspecified),inactive,inactive,31 µM (active) and 51.7 µM (active),,inactive,inactive,,55.2 µM (active),inactive,inactive,,,inactive,inactive,inactive,inactive,inactive,,inactive,
CCC1(CCC(C)C)C(=O)NC(=O)NC1=O,inactive,inactive,inactive,,inactive,inactive,inactive,inactive,inactive,inactive,inactive,inactive,inactive,inactive,,,,inactive,inactive,inactive
C[N+]1(CCC(C(N)=O)(c2ccccc2)c2ccccc2)CCCCC1,inactive,inactive,,inactive,inactive,inactive,inactive,inactive,inactive,inactive,inactive,inactive,,inactive,inactive,inactive,inactive,inactive,,
CCN(C(C)=O)c1cccc(-c2ccnc3c(C#N)cnn23)c1,inactive,inactive,,inactive,inactive,inactive,inactive,inactive,inactive,,inactive,inactive,,inactive,inactive,inactive,inactive,inactive,,
CN(C)N,inactive,inactive,inactive,,inactive,inactive,inactive,inactive,inactive,inactive,inactive,inactive,inactive,inactive,,,inactive,,inactive,
CCOC(=O)NC(O)C(Cl)(Cl)Cl (stereo unspecified),inactive,inactive,,inactive,inactive,inactive,inactive,inactive,inactive,inactive,inactive,inactive,,inactive,inactive,inactive,inactive,inactive,,
CC(=O)NNc1ccccc1,inactive,inactive,inactive,,inactive,inactive,,inactive,inactive,inactive,inactive,,inactive,,,inactive,,,inactive,
COc1cc(CC#N)cc(OC)c1OC,inactive,inactive,inactive,inactive,inactive,inactive,inactive,inactive,inactive,inactive,inactive,inactive,inactive,inactive,inactive,,inactive,,inactive,
